Our source for the growth values is PubChem BioAssay (NCI).

Molecules are shown by their SMILES. About 83,000 compounds went through this panel and 20% of them were active in at least one assay; those are over-represented in the sample as a whole.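 Method: cells in 96-well plates; compound added at one concentration; 48 h incubation; percent growth measured; values under 10 scored active.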 Unmarked numbers belong to inactive results. Active and inactive are the calls of the source.

Some test systems named below: HCT-15 colon; HT29 colon; SNB-75 CNS; SNB-19 CNS; U251 CNS; PC-3 prostate; SK-MEL-5 melanoma; UACC-62 melanoma; LOX IMVI melanoma; SK-MEL-28 melanoma; SK-MEL-2 melanoma; EKVX NSCLC; SN12C renal; UO-31 renal; TK-10 renal; ACHN renal; CAKI-1 renal; A498 renal; CCRF-CEM leukemia; MOLT-4 leukemia.
What all share (test): NCI-60 one-dose screen, 48 h (100 = growth as untreated, 0 = no growth, -100 = all killed)
What all share (settings): 10 µM unless noted

Regarding `COC(=O)c1n[nH]c2ccc3nc(-c4cn[nH]c4C(F)(F)F)c4c(c3c12)CCCC4`, the growth is 39% with HCT-15 colon; 25.7% with HT29 colon; 28.8% in the test with SNB-75 CNS; 68.7% with SNB-19 CNS; 41.7% with U251 CNS; 64.4% with PC-3 prostate. In addition, the growth in the test on SK-MEL-5 melanoma was 40.4%; in the test with UACC-62 melanoma, 21.6%; with LOX IMVI melanoma, 21.7%; in the test with SK-MEL-28 melanoma, 25.5%; in the test with SK-MEL-2 melanoma, 11.9%; in the test with EKVX NSCLC, 64%. Besides, the growth in the test on SN12C renal was 47.7%; in the test on UO-31 renal, 29%; in the test with TK-10 renal, 19.4%; with ACHN renal it was 39%; in the test with CAKI-1 renal, 15.3%; in the test with A498 renal, 5.79% (active). The growth is 42.8% in the test with CCRF-CEM leukemia and 50.4% in the test on MOLT-4 leukemia.
As to `CN1CCN(Cc2ccc3c(NNC(=O)c4ccccc4)nc4cc(F)ccc4n23)CC1`, the growth in the test on HCT-15 colon is 33.8%; in the test on HT29 colon, 30.7%; in the test on SNB-75 CNS, 48.8%; in the test on SNB-19 CNS, 27.4%; with U251 CNS it was 12.2%; in the test with PC-3 prostate it was 39.9%. Also, the growth is -26.8% (active) in the test on SK-MEL-5 melanoma; 4.48% (active) in the test with UACC-62 melanoma; 7.25% (active) with LOX IMVI melanoma; 34.9% in the test with SK-MEL-28 melanoma; 57.7% in the test on SK-MEL-2 melanoma; 21.5% with EKVX NSCLC. Besides, the growth is 17.2% in the test with SN12C renal; 7.31% (active) with UO-31 renal; 30% in the test with TK-10 renal; 11.5% in the test on ACHN renal; 11.8% with CAKI-1 renal; -7.93% (active) in the test with A498 renal. Also, the growth is 12.2% in the test with CCRF-CEM leukemia and 12% in the test on MOLT-4 leukemia.
Take `O=C1N(Cc2ccccc2Cl)c2ccccc2C12NN=C(c1cccc(Cl)c1)S2` (stereo not given): the growth was 0.214% (active) with HCT-15 colon; 94.4% with HT29 colon; 16.7% with SNB-75 CNS; 20.9% in the test with SNB-19 CNS; -30% (active) in the test on U251 CNS; -64.3% (active) in the test with PC-3 prostate. Also, the growth in the test with SK-MEL-5 melanoma was 14.5%; with UACC-62 melanoma it was -44.3% (active); with LOX IMVI melanoma, -19.4% (active); with SK-MEL-28 melanoma, 7.1% (active); in the test with SK-MEL-2 melanoma, -23.1% (active); in the test with EKVX NSCLC, -31% (active). Further, the growth is -19.8% (active) in the test on SN12C renal; -58.3% (active) in the test with UO-31 renal; -3.68% (active) with TK-10 renal; -47.1% (active) in the test with ACHN renal; -30.7% (active) with CAKI-1 renal; -85.9% (active) in the test on A498 renal. The growth in the test with CCRF-CEM leukemia is 1.03% (active); with MOLT-4 leukemia, -18% (active).
In the case of `COc1ccc(C(c2cc(OC)c(OC)c(OC)c2)N2CCN(c3ccccc3)CC2)cc1` (stereo not given), the growth in the test with HCT-15 colon is 67.6%; in the test with HT29 colon, 63.5%; in the test on SNB-75 CNS, 90.2%; in the test with SNB-19 CNS, 84.1%; in the test with U251 CNS, 96.4%; with PC-3 prostate, 73.3%. Further, the growth in the test with SK-MEL-5 melanoma is 85.2%; in the test with UACC-62 melanoma it was 55.2%; with LOX IMVI melanoma it was 87.3%; in the test on SK-MEL-28 melanoma it was 84.5%; with SK-MEL-2 melanoma, 69.3%; in the test with EKVX NSCLC it was 99.6%. Besides, the growth in the test on SN12C renal was 101%; with UO-31 renal, 73.4%; in the test on TK-10 renal, 106%; in the test with ACHN renal, 98%; with CAKI-1 renal, 86.4%; with A498 renal it was 89.2%. Besides, the growth in the test with CCRF-CEM leukemia is 82.6%; in the test with MOLT-4 leukemia, 72.8%.
Turning to `Cc1nc2sc(C(=O)Nc3ccccc3)c(N)c2cc1C(=O)c1ccccc1`, the growth in the test with HCT-15 colon was 24.4%; in the test with HT29 colon, 22.9%; in the test on SNB-75 CNS, 26.2%; in the test on SNB-19 CNS, 21.3%; with U251 CNS, 25.4%; with PC-3 prostate, 33.4%. Also, the growth with SK-MEL-5 melanoma is 31.9%; in the test on UACC-62 melanoma, 17.4%; with LOX IMVI melanoma it was 50%; in the test with SK-MEL-28 melanoma it was 46.8%; with SK-MEL-2 melanoma, 49.9%; with EKVX NSCLC, 35.2%. In addition, the growth is 81.5% in the test with SN12C renal; 59.5% in the test with UO-31 renal; 54.7% with TK-10 renal; 51.7% in the test on ACHN renal; 35.6% in the test with CAKI-1 renal; -3.88% (active) in the test on A498 renal. For the same compound, the growth with CCRF-CEM leukemia is 8.47% (active); in the test with MOLT-4 leukemia, 31.6%.
With `Cc1ccc(-c2nc(N3CCNCC3)c3oc(-c4ccccc4)nc3n2)cc1`, the growth in the test with HCT-15 colon was -77.7% (active); in the test on HT29 colon, -93.8% (active); with SNB-75 CNS, 85.4%; in the test on SNB-19 CNS, 16.7%; in the test on U251 CNS, -98.2% (active); in the test on PC-3 prostate, -81.5% (active). The growth in the test on SK-MEL-5 melanoma was 70.9%; in the test on UACC-62 melanoma, 91.3%; with LOX IMVI melanoma it was -89.1% (active); in the test with SK-MEL-28 melanoma, -81.3% (active); in the test on SK-MEL-2 melanoma it was 61.2%; with EKVX NSCLC, 101%. In addition, the growth in the test with SN12C renal is -84.3% (active); with UO-31 renal, -90.6% (active); in the test on TK-10 renal it was -98.6% (active); in the test on ACHN renal, -99.8% (active); with CAKI-1 renal it was 40.5%; in the test with A498 renal, 95.7%. Further, the growth in the test on CCRF-CEM leukemia is -76% (active); in the test on MOLT-4 leukemia, -68.8% (active).
Turning to `COC(=O)[C@]1(C)CCC[C@]2(C)[C@H]3C[C@H]4C(C(C)C)=C[C@]3(CC[C@H]21)[C@H]1[C@@H]4[C@@H](OCCC#N)CC[C@@H]1OCCC#N`, the growth was 29.9% in the test with HCT-15 colon; 6.91% (active) in the test on HT29 colon; 75.6% with SNB-75 CNS; 52.3% in the test on SNB-19 CNS; 33.3% in the test with U251 CNS; 2.36% (active) in the test with PC-3 prostate. Moreover, the growth in the test on SK-MEL-5 melanoma was 26.2%; with UACC-62 melanoma, 39.5%; in the test with LOX IMVI melanoma, 59.7%; with SK-MEL-28 melanoma it was 61.9%; in the test on SK-MEL-2 melanoma, 28.8%; in the test on EKVX NSCLC, 29.9%. Further, the growth in the test on SN12C renal is 2.29% (active); in the test with UO-31 renal, 32.6%; with TK-10 renal it was 46.2%; in the test with ACHN renal it was 39.2%; with CAKI-1 renal, 51.8%; in the test with A498 renal it was 66.8%. Moreover, the results for the growth with CCRF-CEM leukemia and with MOLT-4 leukemia were 19.1% and 4.3% (active), respectively.
